High-throughput results deposited in PubChem BioAssay by Broad Institute.
PD-1 reverse act = activators reversing PD-1 mediated T-cell inhibition; 29,000 tested, under 10 active; activation, % (no concentration beside the values); primary human CD4 T cells, PD-L1 beads, CellTiter-Glo 96 h; call rule not given here
NOMO-1 viab = STK33 inhibitor candidate reducing NOMO-1 cell viability | actives 7.5% (n = 37,000) | AID 2330 | NOMO-1 AML viability, CellTiter-Glo luminescence, 72 h | inhibition, % (no concentration beside the values); in the data active = inhibition above about 80%
STK33 inh = blocks human STK33 kinase activity. AID 2322. ADP-Glo luminescence, MBP substrate. actives 0.44% (n = 27,000). Q9BYT3. inhibition, % at 12.5 µM; in the data active = inhibition above about 20%
Target sequence (Q9BYT3 whole entry, looked up): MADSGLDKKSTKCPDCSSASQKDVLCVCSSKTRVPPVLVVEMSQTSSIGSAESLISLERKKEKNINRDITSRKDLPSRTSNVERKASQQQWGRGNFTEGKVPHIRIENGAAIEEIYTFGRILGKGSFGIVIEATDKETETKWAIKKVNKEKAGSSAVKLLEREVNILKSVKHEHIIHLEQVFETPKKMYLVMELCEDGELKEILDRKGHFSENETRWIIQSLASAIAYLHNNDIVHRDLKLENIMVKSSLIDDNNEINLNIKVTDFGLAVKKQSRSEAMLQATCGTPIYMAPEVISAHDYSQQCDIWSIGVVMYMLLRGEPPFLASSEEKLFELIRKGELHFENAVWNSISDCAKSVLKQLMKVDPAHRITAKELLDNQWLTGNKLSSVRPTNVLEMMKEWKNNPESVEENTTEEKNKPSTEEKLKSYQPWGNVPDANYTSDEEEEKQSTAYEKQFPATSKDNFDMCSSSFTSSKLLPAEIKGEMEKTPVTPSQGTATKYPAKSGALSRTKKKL
Hits are given with their value; – = inactive; · = no result shown. Only a selection was taken, and hits are over-represented in it overall.

SMILES	PD-1 reverse act	NOMO-1 viab	STK33 inh
Cc1nnc(SCc2cc(=O)[nH]c(Nc3nc(C)c4cccc(C)c4n3)n2)s1	–	–	–
COc1cc2c(c(OC)c1OC)c(=O)c1ccccc1n2C	·	·	–
O=C(COc1ccccc1[N+](=O)[O-])Nc1ccccc1N1CCN(C(=O)c2ccccc2)CC1	·	–	–
C[C@H](CO)N1C[C@H](C)[C@H](CN(C)Cc2ccc(C(=O)Nc3ccccc3N)cc2)Oc2ccc(NC(=O)Cn3cnnn3)cc2CC1=O	–	97	·
COC(=O)Nc1nc2ccc(SC(C)C)cc2[nH]1	·	118	–
C[C@H](CO)N1C[C@H](C)[C@@H](CN(C)Cc2ccc(C(F)(F)F)cc2)Oc2c(NC(=O)Nc3ccc4c(c3)OCO4)cccc2C1=O	–	104.6	·
Cc1ccc(S(=O)(=O)NCCC(=O)Oc2ccc3c(=O)c(-c4ccc(F)cc4)coc3c2)cc1	–	–	–
O=S1(=O)N=C(N(CCO)c2ccc(Cl)cc2)c2ccccc21	–	–	–
COc1cccc(CNc2nc3nc(C)c(Cc4ccccc4)c(=O)n3[nH]2)c1	–	–	–
C[C@@H]1CN([C@H](C)CO)C(=O)c2cccc(NC(=O)c3nc4ccccc4s3)c2O[C@@H]1CN(C)Cc1ccccc1	·	–	·
O=C(/C=C/c1ccc(O)cc1)c1ccc(O)cc1O	·	–	50
CC1CNCCN1S(=O)(=O)c1cccc2cnccc12 (stereo not given)	–	–	–
CS(=O)(=O)N(CC(=O)Nc1ccc(Br)cc1)c1ccc2c(c1)OCCO2	·	–	–
CCC1c2[nH]c3ccccc3c2CCN1C(=O)c1ccc(Cl)cc1 (stereo not given)	–	84	·
C[C@H]1CN([C@@H](C)CO)C(=O)Cc2cc(NC(=O)Nc3ccc(C(F)(F)F)cc3)ccc2O[C@H]1CN(C)Cc1ccc(-c2ccccc2)cc1	–	128	–
COc1ccc(CCNc2nc(C)nc3c2sc2nc4c(cc23)COC(C)(C)C4)cc1OC	–	–	–
COc1ccc(CN(C)C[C@H]2Oc3c(NC(=O)Nc4ccc(F)cc4)cccc3C(=O)N([C@@H](C)CO)C[C@H]2C)cc1	–	–	·
C[C@@H]1CN([C@H](C)CO)C(=O)Cc2cc(NS(=O)(=O)c3ccc(F)cc3)ccc2O[C@H]1CN(C)Cc1ccc(C(F)(F)F)cc1	–	127	–
CC1(C)CC[C@]2(C(=O)O[C@@H]3O[C@H](CO)[C@@H](O)[C@H](O)[C@H]3O)CC[C@]3(C)C(=CCC4[C@@]5(C)C[C@@H](O)[C@H](O)[C@@](C)(CO)C5CC[C@]43C)C2C1 (stereo not given in full)	–	–	–
Cc1ccc(OCC(=O)Nc2ccccc2C#N)cc1C	·	–	–
COC(=O)C(O)(c1c(C)nn(-c2ccccc2)c1N)C(F)(F)F (stereo not given)	–	–	–
C[C@H](CO)N1C[C@H](C)[C@@H](CN(C)Cc2ccc(Oc3ccccc3)cc2)Oc2ccc(NS(=O)(=O)c3ccc(F)cc3)cc2C1=O	–	–	·
COc1ccc(C(C)NC(=O)c2cc(-c3ccccn3)nc3ccc(Br)cc23)cc1OC (stereo not given)	·	89.6	–
COc1ccc(NC(=O)CN(c2ccccc2Cl)S(C)(=O)=O)c(OC)c1	–	–	–
COc1ccc(C(=O)CC2(O)C(=O)N(Cc3ccccc3)c3ccc(Br)cc32)cc1[N+](=O)[O-] (stereo not given)	–	111	–
SMILES	PD-1 reverse act	NOMO-1 viab	STK33 inh
Cc1ccc(-c2nc3ncccc3o2)cc1NC(=O)C(C)Oc1ccc(Cl)cc1Cl (stereo not given)	–	–	–
COc1ccc(CC(=O)NN2C(=O)CSCC2=O)cc1OC	–	–	·
CSc1c(CC(=O)NCCc2ccccc2)n(C)c2ccccc12	–	–	·
C/C=C(\C)C(=O)O[C@H]1C=C(CO)C(=O)[C@H](OC(C)=O)[C@H]1C(C)C	–	122	–
O=[N+]([O-])c1cc(C(F)(F)F)ccc1Sc1nnc(CCCO)n1-c1ccccc1	–	–	–
COc1ccc(OC)c(Nc2ncnc3c2cnn3-c2ccccc2)c1	–	–	–
CC(C)[C@H](N)C(=O)N[C@@H](Cc1c[nH]c2ccccc12)C(=O)O	·	–	–
CCOc1ccc(NC(=O)CSc2ncccn2)cc1	–	–	–
COc1ccc(CN(C)C[C@H]2Oc3c(NC(=O)Nc4ccc(C(F)(F)F)cc4)cccc3C(=O)N([C@@H](C)CO)C[C@@H]2C)cc1	–	101.0	·
COc1cccc(NC(=O)CSc2nnc(-c3cccc(OC)c3)n2-c2ccc(Cl)cc2)c1	–	–	–
C[C@H](CO)N1C[C@H](C)[C@H](CN(C)Cc2ccc(Oc3ccccc3)cc2)Oc2ccc(NS(=O)(=O)c3ccc(F)cc3)cc2C1=O	–	–	–
O=C(N/N=C/c1ccc([N+](=O)[O-])o1)c1ccc(O)cc1	–	140.3	–
CC12CCC(CC(=O)c3ccccc3)(CC1)CC2	–	–	·
CCOC(=O)C1CCCN(Cc2nc(N)nc(Nc3ccccc3)n2)C1 (stereo not given)	–	113	–
CNC(=O)CN(c1cc(Cl)c(Cl)cc1Cl)S(C)(=O)=O	·	–	–
O=C(O)CCCC(=O)Nc1ccc(O)cc1	–	–	–
COc1ccc(COCC(O)CS(=O)(=O)Cc2ccc(C)cc2)cc1 (stereo not given)	–	–	·
Cc1cc(Cl)c(S(=O)(=O)Nc2cccnc2)cc1OCC(N)=O	–	–	–
Cc1nc(C2C(=O)c3ccc(O)c(O)c3OC2C(F)(F)F)cs1 (stereo not given)	–	107	–
Cc1ccc(C)c(NC(=O)CN(c2cccc(F)c2)S(C)(=O)=O)c1	–	–	–
CN(C)CCNc1oc(COc2ccc(Br)cc2)nc1C#N	–	–	–
C[C@H]1CN([C@@H](C)CO)C(=O)Cc2cc(NC(=O)C3CC3)ccc2O[C@H]1CN(C)Cc1ccc(C(=O)Nc2ccccc2N)cc1	–	128	·
Cc1cccc(NC(=O)CCCC(=O)O)c1C	·	·	–
CN(C)C=NC(=O)c1sc(S(C)(=O)=O)c2c1CCC=C2	–	–	·
Cc1c(C(=O)Nc2cnccn2)oc2ccccc12	–	112.3	–
N#Cc1c(C(F)(F)F)cc(-c2cccs2)nc1SCC(=O)Nc1sc2c(c1C#N)CCC2	–	–	–
O=C(CC1(O)C(=O)N(Cc2ccccc2)c2ccc(Br)cc21)c1ccc2c(c1)OCCO2 (stereo not given)	–	–	–
